# KCNH2 WT inh: KCNH2 (human, wildtype) channel inhibition | 0.37% of 340,000 active | activity change, % at 1.84 µM | U2OS, BacMam KCNH2, thallium flux FluxOr; active compounds read low;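 active means maximum activity change below -70%; inconclusive means maximum activity change between -70% and -50%; inactive means maximum activity change above -50%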; further: on the % scale 0 is the no-effect control and ±100 the full control effect
#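 U2OS cells transduced with wild-type KCNH2 virus are loaded with FluxOr dye for 45 min, and thallium flux is measured in kinetic reads before and after stimulation buffer. Rate constants are normalized to DMSO controls.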
# KCNH2 3.1 block: blocks the human KCNH2 3.1 channel isoform. 0.95% of 340,000 active. activity change, % (tested at about 1.8 µM). U2OS KCNH2 3.1, thallium flux FluxOr; active compounds read low. AID 720553;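 active means maximum activity change below -70%; inconclusive means maximum activity change from -70% to -50%; inactive means maximum activity change above -50%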;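 further: thallium influx rate constant from kinetic fluorescence after stimulation buffer; on the % scale 0 is the no-effect control and ±100 the full control effect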
#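 FluxOr-based Tl+ influx in U2OS cells transduced with KCNH2 3.1 virus; rate constants normalized to DMSO controls.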
# TRPV1 PAM: potentiators of human vanilloid receptor 1 (TRPV1); Q8NER1; potentiation, % at 8.33 µM; AID 540277; TRPV1-expressing cells, Fluo-8 calcium influx, capsaicin EC20 potentiation; 0.02% of 320,000 active; in the data active means potentiation above about 80%; inconclusive means between about 30% and that limit; further: 0% is about no effect
#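 TRPV1-expressing cells were cultured overnight at 35.5C and loaded with Fluo-8 calcium dye for 40 to 90 min at room temperature. After a 10 s baseline, compound was added and calcium influx was read kinetically for 3 min (ex 480/em 520 nm).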
# MBNL1 CUG block: MBNL1-poly(CUG) RNA binding inhibition. Q9NR56. 0.036% of 280,000 active. Potency, µM (highest dose often 57.5 µM), for the others: at the top dose activity change, negative = inhibition, usual class: inhibitors. TR-FRET MBNL1-His/biotin-(CUG)12 binding, 665/545 ratio; active means well fitted inhibition curve with a large enough effect in the signal ratio, with a control signal flat, not every such curve was filed as active; inconclusive means small, poorly fitted or top-dose-only effect, or effect the other way, or a change in a side signal; inactive means no such curve, though single readings can be large or run the other way; the % refers to the signal ratio; further: potency means the concentration at half of the fitted maximal effect; on the % scale 0 is the no-effect control and ±100 the full control effect
# Target sequence (Q9NR56 whole entry, looked up): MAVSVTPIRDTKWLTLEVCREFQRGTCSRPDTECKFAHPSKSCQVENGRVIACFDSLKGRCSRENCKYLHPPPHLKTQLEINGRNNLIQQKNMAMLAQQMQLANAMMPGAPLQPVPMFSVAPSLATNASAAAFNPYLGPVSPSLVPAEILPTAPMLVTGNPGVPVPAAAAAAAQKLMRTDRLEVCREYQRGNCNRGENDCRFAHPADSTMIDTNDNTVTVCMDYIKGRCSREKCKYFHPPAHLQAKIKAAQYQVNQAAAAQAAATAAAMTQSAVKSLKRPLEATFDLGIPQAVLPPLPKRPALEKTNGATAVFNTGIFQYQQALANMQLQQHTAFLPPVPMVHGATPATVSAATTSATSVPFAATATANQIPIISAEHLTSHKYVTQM
#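 His-tagged MBNL1 binding to biotinylated (CUG)12 RNA was measured by TR-FRET using terbium anti-His antibody (0.055 ng/ul final) and streptavidin-XL665 (5 nM final). Compounds were titrated 92 nM to 58 uM; 60 min at room temperature.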
# TRPV1 agonist: human TRPV1 agonism | AID 540275 | TRPV1-expressing cells, Fluo-8 calcium influx, agonist mode | 0.19% of 320,000 active | Q8NER1 | activation, % at 8.33 µM; in the data active means activation above about 80%; inconclusive means between about 30% and that limit; further: 0% is about no effect
#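 Fluo-8 calcium influx in TRPV1-expressing cells, kinetic read (ex 480/em 520 nm). Compound added and read 3 min for agonist activity, followed by capsaicin at EC20 final and 2 min further read for enhancement.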
# * marks the source's active call; other numbers are inactive results; ? = inconclusive; . = no result shown; [ ] = dose if it differs, or a comment. The list is not random: actives were taken first. Their share in the collection is about 1.3%.
SMILES,KCNH2 WT inh,KCNH2 3.1 block,TRPV1 PAM,MBNL1 CUG block,TRPV1 agonist
Cc1ncc(CN2CCCC(C(=O)Nc3ccc(-c4cccc(F)c4)cc3)C2)n1C (configuration not stated),-17,-84*,5,-6%,-1
O=C(/C=C/c1ccc([N+](=O)[O-])cc1)Nc1cccc(C(=O)Nc2ccccc2C(=O)O)c1,5,-4,1,3%,-4
COc1ccccc1/C=C/C=N/NC(=O)c1ccc(=O)n(C)c1,-8,-93*,3,?,-5
Cc1ccc(Nc2nc(-c3c(C)nc4ccccn34)cs2)cc1,-24,-78*,0,-8%,8
COc1ccc(CCN2CCCC(CN(C)C(=O)c3ccoc3)C2)cc1 (configuration not stated),69,-32,9,0%,-3
O=C(COC(=O)c1ccccc1)NCC1COc2ccccc2O1 (configuration not stated),-246*,4,.,.,.
Cc1ccccc1C(=O)Nc1c(C(=O)N(CCN(C)C)Cc2ccco2)oc2ccccc12,-92*,-84*,-21,-8%,19
O=C(NCc1ccccc1CN1CCCC1)c1ccc(S(=O)(=O)Nc2ccccc2)cc1,42,-19,.,.,.
N#Cc1ccc(OCC(=O)N2CCN(c3ccc(C(F)(F)F)cn3)CC2)cc1,-41,-92*,-5,.,22
COc1ccc(NC(=O)CN(c2c(C)cccc2C)S(C)(=O)=O)cc1,4,23,-3,-11%,4
COc1ccc(S(=O)(=O)N2CCN(CC(=O)Nc3ccccc3Cl)CC2)cc1,4,-88*,?,-4%,8
CCN1C(=O)CC(Sc2ccccc2C(=O)O)C1=O (configuration not stated),-19,-104*,2,-1%,1
O=C(c1ccc(Cl)cc1)N1CCN(c2ccnc3cc(Cl)ccc23)CC1,-10,-87*,-15,4%,?
Cc1cc(C(=O)Nc2ccncc2)c(C)o1,2,-5,.,.,.
COc1ccc(N(Cc2cc3ccccc3[nH]c2=O)S(C)(=O)=O)cc1,0,-29,0,4%[11.5 µM],3
O=C(CC1CC2CCC1C2)N1CCN(S(=O)(=O)c2ccc(F)cc2)CC1 (configuration not stated),-81*,13,.,.,.
CC(=O)Nc1ccc(S(=O)(=O)NCC(=O)N2CCN(S(=O)(=O)c3cccs3)CC2)cc1,2,-101*,11,.,0
COc1ccc(CN2CCN(Cc3c[nH]c4ccccc34)CC2)c(OC)c1,36,-102*,.,.,.
C/C(=N\NC(=O)c1cccc(C)c1O)c1ccc(NC(=O)Cc2ccccc2)cc1,-12,4,7,2%,5
O=S(=O)(NNc1ncc(C(F)(F)F)cc1Cl)c1ccccc1,-15,16,-1,.,0
CCc1ccc(OCC(=O)Nc2ccncc2)cc1,-3,-14,1,-2%,?
COc1ccc(N2CCN(CC(O)COC(c3ccccc3)c3ccccc3)CC2)cc1 (configuration not stated),?,-105*,1,9%,1
COC(=O)CCC(C)C1CCC2C3CCC4CC(O)CCC4(C)C3CC(O)C12C (configuration not stated),12,13,.,.,.
COc1ccccc1CN1CCNC(=O)C1CC(=O)NCCC1=CCCCC1 (configuration not stated),7,4,-1,-14%,3
CCOC(CNc1ncnc2sc(-c3ccccc3)cc12)OCC,-4,10,-19,23%,27
SMILES,KCNH2 WT inh,KCNH2 3.1 block,TRPV1 PAM,MBNL1 CUG block,TRPV1 agonist
CC(=O)c1ccc(NC(=O)N2CCN(c3cccc(Cl)c3)CC2)cc1,5,-16,2,3%,0
O=C(c1ccc(-n2cncn2)c([N+](=O)[O-])c1)N1CCN(S(=O)(=O)c2cccc(F)c2)CC1,5,-11,-18,.,9
Cc1cc(C)n(C(N)=NC(=O)c2ccccc2)n1,-4,3,.,.,.
Cc1cc(NC(=O)C(Cl)Cl)cc2c1OCO2,4,16,.,.,.
CCOC(=O)c1c(S(=O)(=O)NCC(=O)Nc2ccc(OC)cc2)c(C)n(C)c1C,-1,-162*,-3,-2%,-1
O=C(Nc1ccc(N2CCN(C(=O)c3ccc(Cl)cc3)CC2)cc1)c1ccc2c(c1)OCCO2,1,-79*,9,0%,5
N#Cc1ccc(N)cc1OCCCN1CCCCC1,3,12,.,.,.
CC(OC(=O)c1cccc(S(=O)(=O)N2CCCCCC2)c1)C(=O)Nc1ccc(S(N)(=O)=O)cc1 (configuration not stated),-13,4,-5,.,26
S=C(NCc1ccccn1)Nc1ccc(Cl)cc1,-199*,-196*,-3,-11%,5
CCc1ccc(NC(=O)CSc2nccn(-c3ccc4c(c3)OCCO4)c2=O)cc1,2,-4,1,.,1
CCC(C)c1ccccc1N1CC(C(=O)Nc2ccc(C)c(S(=O)(=O)N3CCOCC3)c2)CC1=O (configuration not stated),-16,-73*,10,.,0
Cc1ccc(-c2csc3nc[nH]c(=S)c23)cc1,-9,-3,-17,-2%,-3
O=C(NCCN1CCN(Cc2ccccc2)CC1)Nc1cc(Cl)cc(Cl)c1,?,-93*,6,.,2
COc1ccc(NC(=O)CN(C)CC(=O)N(C)C2(C#N)CCC(C)CC2)cc1 (configuration not stated),-3,-2,-3,.,4
O=C(COC(=O)C1COc2ccccc2O1)NC1CCCCC1 (configuration not stated),-9,6,.,.,.
COc1cc(/C=N\NC(=O)C2COc3ccccc3O2)cc(OC)c1O (configuration not stated),-9,2,2,?,88*
CC(C)C[C@@H](CN(C)N=O)N(C[C@H](Cc1ccccc1)N(CCc1ccccc1)N=O)N=O,2,-3,11,12%,11
N#CC1(Cc2ccc(Cl)cc2)c2ccccc2C=CN1C(=O)c1ccccc1 (configuration not stated),-17,1,-1,-2%,0
COc1ccc(-c2[nH]ncc2CNCCn2cccn2)c(F)c1,1,-138*,-2,-16%,-2
CC1CCCCN1S(=O)(=O)c1ccc(N(C(=O)c2cnccn2)C(C(=O)NC2CCCCC2)c2cccs2)cc1 (configuration not stated),-71*,7,-14,-2%,19
COc1ccc(CN2CCC(C(=O)c3ccc(F)cc3)CC2)cc1,-7,-73*,-17,4%,21
COc1ccc2[nH]c(=O)c(-c3nnn(-c4ccc(Cl)nc4)n3)cc2c1,-2,-99*,.,.,.
